From the supplement of paper PMC11732987, “Enantioselective OTUD7B fragment discovery through chemoproteomics screening and high-throughput optimisation” (Communications Chemistry, 2025)

Tests used:
Experiment in all cases: log2 ratio of Biotin-Ahx-Ub-VS probe labelling (fragment/DMSO); higher = less target engagement (more negative = stronger competition), active = hit call of the paper (q ≤ 0.05, log2 ratio ≤ -1)
Conditions in all cases: compound concentration: 200 uM; treatment time: 3 h
USP19 = target: T1, USP19 (UniProt O94966)
T1 sequence (whole entry): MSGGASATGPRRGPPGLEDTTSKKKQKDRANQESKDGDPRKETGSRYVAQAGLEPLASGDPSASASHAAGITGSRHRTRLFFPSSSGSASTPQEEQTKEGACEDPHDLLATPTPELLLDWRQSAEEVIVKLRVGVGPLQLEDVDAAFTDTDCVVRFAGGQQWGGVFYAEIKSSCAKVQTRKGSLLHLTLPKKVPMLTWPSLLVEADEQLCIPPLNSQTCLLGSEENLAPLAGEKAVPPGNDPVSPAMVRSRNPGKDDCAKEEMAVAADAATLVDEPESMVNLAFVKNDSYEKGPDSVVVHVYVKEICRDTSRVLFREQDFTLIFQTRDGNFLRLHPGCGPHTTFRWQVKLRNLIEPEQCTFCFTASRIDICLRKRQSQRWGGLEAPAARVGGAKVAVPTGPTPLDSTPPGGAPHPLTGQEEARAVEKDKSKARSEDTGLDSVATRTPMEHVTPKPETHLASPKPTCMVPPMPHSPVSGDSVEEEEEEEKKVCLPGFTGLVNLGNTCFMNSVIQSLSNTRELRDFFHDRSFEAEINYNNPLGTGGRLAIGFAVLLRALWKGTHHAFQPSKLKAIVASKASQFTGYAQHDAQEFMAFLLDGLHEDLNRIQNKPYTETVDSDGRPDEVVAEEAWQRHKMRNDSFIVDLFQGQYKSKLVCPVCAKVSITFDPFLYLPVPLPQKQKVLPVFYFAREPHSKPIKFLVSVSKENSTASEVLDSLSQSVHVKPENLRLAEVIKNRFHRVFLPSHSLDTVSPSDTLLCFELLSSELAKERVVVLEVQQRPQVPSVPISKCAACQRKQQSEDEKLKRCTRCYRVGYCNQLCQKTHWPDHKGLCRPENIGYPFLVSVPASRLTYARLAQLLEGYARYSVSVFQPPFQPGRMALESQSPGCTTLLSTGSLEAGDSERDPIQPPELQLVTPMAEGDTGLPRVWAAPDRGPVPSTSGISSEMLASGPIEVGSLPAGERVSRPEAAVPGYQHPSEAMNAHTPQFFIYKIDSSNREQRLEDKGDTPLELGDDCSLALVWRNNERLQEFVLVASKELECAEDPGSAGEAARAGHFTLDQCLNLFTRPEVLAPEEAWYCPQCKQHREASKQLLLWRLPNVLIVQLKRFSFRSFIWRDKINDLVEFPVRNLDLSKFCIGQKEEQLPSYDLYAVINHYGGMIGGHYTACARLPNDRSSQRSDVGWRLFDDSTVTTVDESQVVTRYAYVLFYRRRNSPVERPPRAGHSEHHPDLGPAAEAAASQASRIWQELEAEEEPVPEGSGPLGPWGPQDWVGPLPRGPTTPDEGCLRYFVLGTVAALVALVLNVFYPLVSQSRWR
Procedure, shortened: (§1)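 Using Biotin-Ahx-Ub-VS at 0.5 µM final for 1 h, DUBs were labelled in HEK293T lysate (495 µg per sample) that had first been treated in triplicate with fragment at 200 µM or vehicle for 3 h. NeutrAvidin enrichment, LysC and trypsin digestion and diaPASEF LC-MS/MS followed. Spectronaut label-free quantities were global-median-normalised. Values are average log2 fragment/vehicle ratios by unpaired t-test, using proteins with ≥2 unique peptides.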

USP22 = target: T2, USP22 (UniProt Q9UPT9)
T2 sequence (whole entry): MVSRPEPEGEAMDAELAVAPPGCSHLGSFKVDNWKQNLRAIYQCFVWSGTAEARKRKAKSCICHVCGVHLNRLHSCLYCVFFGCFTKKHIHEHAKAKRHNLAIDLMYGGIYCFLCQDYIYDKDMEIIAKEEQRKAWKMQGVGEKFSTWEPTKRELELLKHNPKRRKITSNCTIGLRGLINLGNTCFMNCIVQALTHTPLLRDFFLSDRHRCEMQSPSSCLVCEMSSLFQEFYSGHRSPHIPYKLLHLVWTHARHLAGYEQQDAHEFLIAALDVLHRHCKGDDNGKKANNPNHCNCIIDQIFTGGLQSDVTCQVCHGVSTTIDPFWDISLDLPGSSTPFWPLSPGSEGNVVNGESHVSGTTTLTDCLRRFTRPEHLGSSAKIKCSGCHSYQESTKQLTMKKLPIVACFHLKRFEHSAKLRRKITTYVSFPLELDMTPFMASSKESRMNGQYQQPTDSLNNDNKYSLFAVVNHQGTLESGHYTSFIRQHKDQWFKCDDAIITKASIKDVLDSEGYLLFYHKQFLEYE
Procedure, shortened: as §1

USP24 = USP24 (UniProt Q9UPU5)
USP24, sequence (Q9UPU5 whole entry): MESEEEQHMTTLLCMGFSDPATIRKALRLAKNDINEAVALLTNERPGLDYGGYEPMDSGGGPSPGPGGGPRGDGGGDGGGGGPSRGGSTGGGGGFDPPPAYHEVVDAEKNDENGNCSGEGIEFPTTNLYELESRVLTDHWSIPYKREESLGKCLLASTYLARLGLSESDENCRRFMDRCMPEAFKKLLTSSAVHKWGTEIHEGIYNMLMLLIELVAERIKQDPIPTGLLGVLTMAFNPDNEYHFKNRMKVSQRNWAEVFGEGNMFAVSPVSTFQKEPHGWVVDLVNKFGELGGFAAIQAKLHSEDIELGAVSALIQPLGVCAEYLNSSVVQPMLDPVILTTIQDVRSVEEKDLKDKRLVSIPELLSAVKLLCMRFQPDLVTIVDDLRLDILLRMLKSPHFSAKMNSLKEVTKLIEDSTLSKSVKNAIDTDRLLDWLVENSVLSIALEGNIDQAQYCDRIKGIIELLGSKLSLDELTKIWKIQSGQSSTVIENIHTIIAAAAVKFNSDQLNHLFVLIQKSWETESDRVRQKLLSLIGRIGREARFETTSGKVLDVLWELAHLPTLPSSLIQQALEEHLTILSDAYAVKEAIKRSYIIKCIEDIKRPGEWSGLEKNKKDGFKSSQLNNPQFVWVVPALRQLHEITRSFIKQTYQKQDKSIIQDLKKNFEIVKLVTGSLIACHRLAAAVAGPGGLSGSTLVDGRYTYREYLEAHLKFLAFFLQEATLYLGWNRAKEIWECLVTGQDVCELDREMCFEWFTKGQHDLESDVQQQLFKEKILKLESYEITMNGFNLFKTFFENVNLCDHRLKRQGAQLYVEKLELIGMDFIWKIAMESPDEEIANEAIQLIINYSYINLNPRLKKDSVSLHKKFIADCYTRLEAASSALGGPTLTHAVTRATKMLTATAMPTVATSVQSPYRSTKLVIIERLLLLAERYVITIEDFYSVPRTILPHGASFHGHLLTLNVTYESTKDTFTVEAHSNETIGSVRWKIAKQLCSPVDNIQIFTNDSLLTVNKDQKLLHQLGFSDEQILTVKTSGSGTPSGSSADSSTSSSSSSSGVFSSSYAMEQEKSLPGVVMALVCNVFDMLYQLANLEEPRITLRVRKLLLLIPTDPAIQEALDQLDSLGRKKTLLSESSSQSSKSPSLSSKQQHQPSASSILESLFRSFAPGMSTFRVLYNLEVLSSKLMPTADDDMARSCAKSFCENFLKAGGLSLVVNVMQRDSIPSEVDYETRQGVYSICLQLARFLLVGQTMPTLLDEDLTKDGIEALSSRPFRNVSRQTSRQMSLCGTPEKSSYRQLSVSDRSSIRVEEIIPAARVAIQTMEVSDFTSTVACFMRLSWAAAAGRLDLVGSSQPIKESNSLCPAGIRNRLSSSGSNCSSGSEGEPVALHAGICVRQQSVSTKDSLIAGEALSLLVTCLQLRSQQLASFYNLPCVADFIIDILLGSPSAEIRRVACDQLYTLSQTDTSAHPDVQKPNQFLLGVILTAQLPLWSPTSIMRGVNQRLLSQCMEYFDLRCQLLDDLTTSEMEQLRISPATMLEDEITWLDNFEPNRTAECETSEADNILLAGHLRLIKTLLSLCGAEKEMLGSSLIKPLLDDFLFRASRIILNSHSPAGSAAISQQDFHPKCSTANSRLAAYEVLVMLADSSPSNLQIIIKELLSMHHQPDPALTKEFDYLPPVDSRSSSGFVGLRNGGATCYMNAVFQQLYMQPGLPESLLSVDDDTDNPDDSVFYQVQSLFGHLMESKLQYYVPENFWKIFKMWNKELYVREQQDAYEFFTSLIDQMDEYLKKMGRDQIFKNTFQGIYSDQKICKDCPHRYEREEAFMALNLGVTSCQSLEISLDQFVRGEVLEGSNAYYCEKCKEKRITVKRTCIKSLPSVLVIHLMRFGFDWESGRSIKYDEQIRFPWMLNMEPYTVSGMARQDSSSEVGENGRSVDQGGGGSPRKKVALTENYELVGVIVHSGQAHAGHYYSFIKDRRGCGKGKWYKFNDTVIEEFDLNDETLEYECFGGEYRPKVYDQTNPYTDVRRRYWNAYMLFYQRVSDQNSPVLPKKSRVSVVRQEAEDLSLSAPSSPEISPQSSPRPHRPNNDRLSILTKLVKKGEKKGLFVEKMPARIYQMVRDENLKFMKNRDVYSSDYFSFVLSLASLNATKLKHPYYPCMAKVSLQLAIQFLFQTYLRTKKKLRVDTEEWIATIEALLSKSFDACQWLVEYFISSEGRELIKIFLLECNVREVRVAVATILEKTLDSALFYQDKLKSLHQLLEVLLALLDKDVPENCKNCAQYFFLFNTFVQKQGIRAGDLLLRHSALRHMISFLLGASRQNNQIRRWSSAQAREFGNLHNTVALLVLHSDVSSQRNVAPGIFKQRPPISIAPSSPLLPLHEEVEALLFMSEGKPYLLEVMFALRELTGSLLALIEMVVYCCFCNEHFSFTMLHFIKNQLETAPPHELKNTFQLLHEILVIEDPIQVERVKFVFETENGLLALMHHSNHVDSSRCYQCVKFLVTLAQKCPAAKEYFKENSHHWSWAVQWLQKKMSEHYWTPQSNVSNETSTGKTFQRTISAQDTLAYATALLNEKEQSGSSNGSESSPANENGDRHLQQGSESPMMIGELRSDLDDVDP
Procedure, shortened: as §1

USP25 = target: T3, USP25 (UniProt Q9UHP3)
T3 sequence (whole entry): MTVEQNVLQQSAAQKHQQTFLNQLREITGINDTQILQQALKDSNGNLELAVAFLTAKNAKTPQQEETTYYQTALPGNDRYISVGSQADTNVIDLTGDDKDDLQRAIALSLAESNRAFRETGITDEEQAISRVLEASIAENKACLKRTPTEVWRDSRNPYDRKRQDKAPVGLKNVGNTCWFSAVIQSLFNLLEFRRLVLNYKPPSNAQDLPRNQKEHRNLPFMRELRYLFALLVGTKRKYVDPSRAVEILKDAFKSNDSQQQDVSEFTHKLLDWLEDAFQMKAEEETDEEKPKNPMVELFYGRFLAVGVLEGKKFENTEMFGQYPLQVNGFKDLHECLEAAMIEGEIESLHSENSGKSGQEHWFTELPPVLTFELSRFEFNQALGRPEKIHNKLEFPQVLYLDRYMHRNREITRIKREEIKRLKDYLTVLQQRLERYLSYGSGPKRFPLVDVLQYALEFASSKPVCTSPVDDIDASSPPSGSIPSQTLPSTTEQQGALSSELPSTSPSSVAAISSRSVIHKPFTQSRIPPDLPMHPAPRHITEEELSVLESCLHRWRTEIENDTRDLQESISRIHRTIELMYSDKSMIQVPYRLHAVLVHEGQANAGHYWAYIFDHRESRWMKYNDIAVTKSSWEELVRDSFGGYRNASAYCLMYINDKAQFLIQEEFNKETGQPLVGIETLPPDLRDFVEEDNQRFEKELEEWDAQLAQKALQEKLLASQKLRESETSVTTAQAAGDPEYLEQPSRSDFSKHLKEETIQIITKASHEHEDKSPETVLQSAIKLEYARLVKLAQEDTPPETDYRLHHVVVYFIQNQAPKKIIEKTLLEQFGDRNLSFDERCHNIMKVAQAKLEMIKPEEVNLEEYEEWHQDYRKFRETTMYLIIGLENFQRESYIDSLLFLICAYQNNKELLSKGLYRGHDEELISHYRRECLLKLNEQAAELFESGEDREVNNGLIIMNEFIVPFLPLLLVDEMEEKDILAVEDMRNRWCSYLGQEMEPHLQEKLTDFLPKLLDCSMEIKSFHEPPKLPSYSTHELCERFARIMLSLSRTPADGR
Procedure, shortened: as §1

USP28 = target: T4, USP28 (UniProt Q96RU2)
T4 sequence (whole entry): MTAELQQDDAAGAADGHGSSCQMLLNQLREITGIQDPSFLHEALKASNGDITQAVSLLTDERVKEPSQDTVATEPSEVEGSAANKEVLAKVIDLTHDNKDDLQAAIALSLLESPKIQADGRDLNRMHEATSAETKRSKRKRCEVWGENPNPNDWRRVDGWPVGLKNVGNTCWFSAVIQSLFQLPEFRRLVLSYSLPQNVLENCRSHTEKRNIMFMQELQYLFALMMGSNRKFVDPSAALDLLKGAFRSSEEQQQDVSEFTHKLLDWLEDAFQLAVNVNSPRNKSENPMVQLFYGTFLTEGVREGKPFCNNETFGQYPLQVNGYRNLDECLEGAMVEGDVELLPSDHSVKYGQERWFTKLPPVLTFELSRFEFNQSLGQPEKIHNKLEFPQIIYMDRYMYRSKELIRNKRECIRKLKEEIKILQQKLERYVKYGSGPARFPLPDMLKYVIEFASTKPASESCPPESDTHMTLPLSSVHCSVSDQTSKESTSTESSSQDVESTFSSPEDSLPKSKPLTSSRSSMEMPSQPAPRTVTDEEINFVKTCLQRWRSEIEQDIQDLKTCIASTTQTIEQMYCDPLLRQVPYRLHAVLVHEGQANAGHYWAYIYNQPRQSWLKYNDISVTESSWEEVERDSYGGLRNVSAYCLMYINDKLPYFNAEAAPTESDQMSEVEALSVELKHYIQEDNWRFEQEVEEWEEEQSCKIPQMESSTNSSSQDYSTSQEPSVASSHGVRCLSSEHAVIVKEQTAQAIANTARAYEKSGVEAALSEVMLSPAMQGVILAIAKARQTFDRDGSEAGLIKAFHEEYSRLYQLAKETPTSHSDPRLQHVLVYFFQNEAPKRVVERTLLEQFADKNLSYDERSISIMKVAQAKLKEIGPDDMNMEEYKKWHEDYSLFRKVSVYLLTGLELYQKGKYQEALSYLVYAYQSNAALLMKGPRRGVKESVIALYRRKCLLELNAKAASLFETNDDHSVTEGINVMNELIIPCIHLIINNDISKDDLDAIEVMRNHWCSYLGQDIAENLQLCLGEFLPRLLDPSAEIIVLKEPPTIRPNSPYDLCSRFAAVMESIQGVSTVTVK
Procedure, shortened: as §1

Measured: log2 ratio of Biotin-Ahx-Ub-VS probe labelling

Cc1cc(C2CCCN2C(=O)CCl)nn1C.Cl (stereo not given)
inactive: USP19 -0.282 | USP22 -0.312 | USP24 -0.202 | USP25 -0.257 | USP28 -0.271
